# Test results reported in PubChem BioAssay (Tox21).
# A number with no mark means an inactive call. Records with an inconclusive call do not appear. Where a call stands in place of a potency, no number is given. The source made the active and inactive calls. Unless noted, calls come from the whole dose curve.
# Columns and labels:
# [1] = Nuclear factor erythroid 2-related factor 2/antioxidant responsive element (Nrf2/ARE) small molecule agonists: qHTS cell viability counter screen in human keratinocytes (AID 1919968; active = well fitted curve in the direction sought with a large enough effect in the repeat runs; an effect the other way counts as inactive or inconclusive; note: nearly all actives have a fitted effect of over 55% in size; note: potency is the fitted concentration of half-maximal effect)
# Summary of the method: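 Seed 1,500 KeratinoSens cells per well, then incubate 5 h at 37 C/5% CO2. Add compounds in DMSO and incubate 23 h. Add CellTiter-Fluor, wait 1 h and read fluorescence.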
# [2] = target: Gonadotropin-releasing hormone receptor (Homo sapiens) (UniProt P30968); test: Human gonadotropin-releasing hormone receptor (GnRHR) small molecule agonists, calcium flux assay in GnRHR-HEK293 cells (AID 1920063); note: nearly all actives have a fitted effect of over 35% in size; note: potency is the fitted concentration of half-maximal effect
# Sequence of Gonadotropin-releasing hormone receptor (Homo sapiens) (P30968 whole entry, looked up): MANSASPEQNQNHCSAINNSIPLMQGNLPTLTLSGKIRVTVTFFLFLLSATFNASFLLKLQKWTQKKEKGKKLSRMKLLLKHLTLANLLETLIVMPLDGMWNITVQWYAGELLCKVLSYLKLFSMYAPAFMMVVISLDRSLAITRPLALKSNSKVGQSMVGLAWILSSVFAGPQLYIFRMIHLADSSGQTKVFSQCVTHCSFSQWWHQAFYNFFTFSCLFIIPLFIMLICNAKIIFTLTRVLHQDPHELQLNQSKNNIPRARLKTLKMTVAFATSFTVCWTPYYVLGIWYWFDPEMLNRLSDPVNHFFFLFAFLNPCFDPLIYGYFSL
# Summary of the method: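 Cells: HEK293 stably expressing human GnRHR. Steps: overnight (18 h) culture, 1 h calcium dye loading at 37 C, compound addition, kinetic fluorescence read at 480/540 nm. Each compound tested at 15 concentrations in triplicate.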
# [3] = target: KiSS-1 receptor (Homo sapiens) (UniProt Q969F8); test: Human kisspeptin (KISS1R) small molecule agonists, calcium flux assay in KISS1R-HEK293 cells (AID 1920064; active = well fitted curve in the direction sought with a large enough effect in the repeat runs; an effect the other way counts as inactive or inconclusive)
# Sequence of KiSS-1 receptor (Homo sapiens) (Q969F8 whole entry, looked up): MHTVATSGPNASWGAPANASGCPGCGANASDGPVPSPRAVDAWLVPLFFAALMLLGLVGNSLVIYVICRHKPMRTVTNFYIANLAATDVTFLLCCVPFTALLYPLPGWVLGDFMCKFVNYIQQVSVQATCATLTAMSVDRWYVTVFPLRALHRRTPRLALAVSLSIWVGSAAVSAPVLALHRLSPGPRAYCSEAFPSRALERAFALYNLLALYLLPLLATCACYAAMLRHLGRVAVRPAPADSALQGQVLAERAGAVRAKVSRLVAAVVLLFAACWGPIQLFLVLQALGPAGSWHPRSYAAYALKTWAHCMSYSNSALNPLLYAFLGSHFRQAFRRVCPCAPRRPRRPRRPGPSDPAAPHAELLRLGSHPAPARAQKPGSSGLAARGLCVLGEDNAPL
# Summary of the method: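 Cells plated and incubated 18 h; dye added, 1 h at 37 C; compounds in DMSO pinned in; signal read at 480/540 nm every second for 3 min. Each compound tested at 15 concentrations in triplicate.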
# [4] = G protein-coupled receptor (GPCR) small molecule agonists, calcium flux assay: HEK293 wild type cell line counter screen (AID 1920065)
# Summary of the method: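 Counter-screen of the Tox21 10K library for non-specific calcium release: dye-loaded cells received compounds in DMSO and were monitored by kinetic fluorescence (480/540 nm, 3 min). Fifteen concentrations, run in triplicate.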
# [5] = p53 small molecule agonists, cell-based qHTS assay with human liver microsomes (AID 1963577);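 note: p53 response element beta-lactamase reporter cells with liver microsomes plus NADPH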
# Summary of the method: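 HLM-supplemented p53RE-bla reporter assay: 16 h compound exposure at 37 C, microsomes and NADPH each 0.5 mg/mL final, read by fluorescence intensity.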
# [6] = p53 small molecule agonists, cell-based qHTS assay with rat liver microsomes (AID 1963578)
# Summary of the method: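 Quantitative HTS of the Tox21 10K library: p53RE-bla cells, rat liver microsomes plus NADPH at 0.5 mg/mL final each, 16 h at 37 C, beta-lactamase fluorescence detection.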
# [7] = p53 small molecule agonists, cell-based qHTS assay with rat liver microsomes: qHTS cell viability counter screen (AID 1963580); note: nearly all actives have a fitted effect of over 45% in size
# Summary of the method: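 p53RE-bla HCT-116 cells were exposed 16 h at 37 C to compounds with rat liver microsomes (0.5 mg/mL) and NADPH (0.5 mg/mL). Viability was measured in the same wells as ATP content by CellTiter-Glo luminescence.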
# [8] = target: Muscarinic acetylcholine receptor M1 (Homo sapiens) (UniProt P11229); test: Cholinergic receptor muscarinic 1 (CHRM1) small molecule antagonists, cell-based qHTS assay (AID 1963588); note: nearly all actives have a fitted effect of over 40% in size
# Sequence of Muscarinic acetylcholine receptor M1 (Homo sapiens) (P11229 whole entry, looked up): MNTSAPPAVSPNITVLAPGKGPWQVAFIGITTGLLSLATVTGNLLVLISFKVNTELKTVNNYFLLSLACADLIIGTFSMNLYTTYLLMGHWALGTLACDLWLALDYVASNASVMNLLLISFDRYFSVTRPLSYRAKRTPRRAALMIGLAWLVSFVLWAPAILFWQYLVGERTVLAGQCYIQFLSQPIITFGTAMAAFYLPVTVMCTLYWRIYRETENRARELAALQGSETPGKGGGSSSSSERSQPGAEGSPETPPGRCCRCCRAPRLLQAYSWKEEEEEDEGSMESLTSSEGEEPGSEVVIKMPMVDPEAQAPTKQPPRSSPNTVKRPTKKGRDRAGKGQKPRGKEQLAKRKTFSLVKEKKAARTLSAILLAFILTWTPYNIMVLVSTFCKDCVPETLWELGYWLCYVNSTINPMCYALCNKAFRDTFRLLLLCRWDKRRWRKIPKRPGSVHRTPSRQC
# Summary of the method: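 CHRM1-CHO calcium-flux assay, antagonist mode. Cells were seeded 18 h, dye-loaded 1 h at 37 C and given compound for 5 min at RT, then acetylcholine was added at 50nM. FDSS fluorescence was read 3 min; 15 concentrations, three runs.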
# [9] = target: Muscarinic acetylcholine receptor M1 (Homo sapiens) (UniProt P11229); test: Cholinergic receptor muscarinic 1 (CHRM1) small molecule agonists, cell-based qHTS assay (AID 1963589); note: nearly all actives have a fitted effect of over 35% in size
# Summary of the method: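 Agonist-mode qHTS in CHO cells stably carrying human muscarinic M1. Intracellular calcium is tracked by fluorescence every second after compound transfer; each compound runs at 15 concentrations in three independent runs.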
# [10] = target: Beta-2 adrenergic receptor (Homo sapiens) (UniProt P07550); test: Adrenergic beta2 receptor (ADRB2) small molecule antagonists, cell-based qHTS assay (AID 1963592); note: series mostly up to about 92 µM; nearly all actives have a fitted effect of over 50% in size
# Sequence of Beta-2 adrenergic receptor (Homo sapiens) (P07550 whole entry, looked up): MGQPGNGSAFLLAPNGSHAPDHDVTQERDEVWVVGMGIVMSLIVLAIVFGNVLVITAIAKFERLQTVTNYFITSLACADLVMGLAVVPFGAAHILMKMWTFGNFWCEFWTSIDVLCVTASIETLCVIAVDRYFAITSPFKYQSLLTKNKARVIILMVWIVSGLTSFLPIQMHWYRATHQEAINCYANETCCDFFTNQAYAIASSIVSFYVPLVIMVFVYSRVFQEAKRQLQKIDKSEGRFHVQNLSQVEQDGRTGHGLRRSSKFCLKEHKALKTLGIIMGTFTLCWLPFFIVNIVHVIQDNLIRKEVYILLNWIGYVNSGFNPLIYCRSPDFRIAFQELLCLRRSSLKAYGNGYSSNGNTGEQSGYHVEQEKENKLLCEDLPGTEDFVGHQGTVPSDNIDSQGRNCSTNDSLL
# Summary of the method: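 Cells (CHO, stable ADRB2 overexpression) incubated 18-20hr at 37C; compounds added from DMSO; agonist mix (1nM isoproterenol, 100uM IBMX, 25uM Ro-20-1724) added; 0.5hr RT; d2-cAMP and anti-cAMP-cryptate added; 1hr RT; 665/615 nm read.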
# [11] = target: Beta-2 adrenergic receptor (Homo sapiens) (UniProt P07550); test: Adrenergic beta2 receptor (ADRB2) small molecule agonists, cell-based qHTS assay (AID 1963593);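 note: CHO cells stably overexpressing human ADRB2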
# Summary of the method: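 CHO cells stably over-expressing ADRB2 were plated overnight at 37C, then dosed with compounds plus a stimulation mix containing 100uM IBMX and 25uM Ro-20-1724 for 0.5hr at room temperature. cAMP was measured by HTRF competition, 1hr.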
# [12] = target: D(2) dopamine receptor (Homo sapiens) (UniProt P14416); test: Dopamine D2 receptor (DRD2) small molecule antagonists, cell-based qHTS assay (AID 1963595; active = well fitted inhibition curve with a large enough effect in the signal ratio in the repeat runs, with a control signal flat; the % refers to the signal ratio; note: potency is the fitted concentration of half-maximal effect)
# Sequence of D(2) dopamine receptor (Homo sapiens) (P14416 whole entry, looked up): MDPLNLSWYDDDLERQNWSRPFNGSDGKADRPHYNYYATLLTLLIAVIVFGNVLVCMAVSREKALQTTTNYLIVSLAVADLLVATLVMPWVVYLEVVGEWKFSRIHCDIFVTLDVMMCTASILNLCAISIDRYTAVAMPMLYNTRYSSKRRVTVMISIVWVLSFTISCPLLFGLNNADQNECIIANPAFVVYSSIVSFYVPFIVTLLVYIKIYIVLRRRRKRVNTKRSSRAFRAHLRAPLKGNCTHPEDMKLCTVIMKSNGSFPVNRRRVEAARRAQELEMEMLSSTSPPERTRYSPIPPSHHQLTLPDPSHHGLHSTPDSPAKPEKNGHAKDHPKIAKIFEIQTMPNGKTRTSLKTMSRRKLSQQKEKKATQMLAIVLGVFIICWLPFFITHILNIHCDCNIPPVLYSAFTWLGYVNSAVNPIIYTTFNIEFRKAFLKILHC
# Summary of the method: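 DRD2-HEK293; 0.1 mM Ro20-1724; cpd 10 min RT; NKH477 200 nM + quinpirole 12 nM, 30 min RT; HTRF cAMP (cAMP-d2/anti-cAMP cryptate), 665/620 nm ratio after 1 h.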
# [13] = p53 small molecule agonists, cell-based qHTS assay: qHTS cell viability counter screen (AID 1963581); note: nearly all actives have a fitted effect of over 45% in size; note: potency is the fitted concentration of half-maximal effect
# Summary of the method: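 Cells: HCT-116 with p53 response element-driven beta-lactamase. Treatment: 16 h, 37 C, compounds in DMSO. Read: CellTiter-Glo luminescence after 30 min RT.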
# [14] = target: 5-hydroxytryptamine receptor 2A (Homo sapiens) (UniProt P28223); test: 5-hydroxytryptamine receptor 2A (HTR2A) small molecule antagonists, cell-based qHTS assay (AID 1963586); note: nearly all actives have a fitted effect of over 45% in size
# Sequence of 5-hydroxytryptamine receptor 2A (Homo sapiens) (P28223 whole entry, looked up): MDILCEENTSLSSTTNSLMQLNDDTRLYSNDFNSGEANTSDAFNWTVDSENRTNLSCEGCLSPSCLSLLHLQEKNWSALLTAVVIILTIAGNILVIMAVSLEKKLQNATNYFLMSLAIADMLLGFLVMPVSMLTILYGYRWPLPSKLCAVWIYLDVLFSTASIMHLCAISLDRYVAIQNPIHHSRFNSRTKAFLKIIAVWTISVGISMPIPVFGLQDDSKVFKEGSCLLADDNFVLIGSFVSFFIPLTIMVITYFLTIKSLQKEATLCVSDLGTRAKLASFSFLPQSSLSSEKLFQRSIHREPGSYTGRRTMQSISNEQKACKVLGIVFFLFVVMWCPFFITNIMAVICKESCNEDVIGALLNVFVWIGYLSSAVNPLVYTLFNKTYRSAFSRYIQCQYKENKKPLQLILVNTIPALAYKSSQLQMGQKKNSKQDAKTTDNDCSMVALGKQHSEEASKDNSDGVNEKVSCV
# Summary of the method: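 Antagonist-mode intracellular calcium assay: DOI (4 nM) added after 5 min compound pre-incubation at room temperature to dye-loaded HTR2A-CHO cells. Fluorescence followed for 3 min, sampled every second.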
# [15] = target: 5-hydroxytryptamine receptor 2A (Homo sapiens) (UniProt P28223); test: 5-hydroxytryptamine receptor 2A (HTR2A) small molecule agonists, cell-based qHTS assay (AID 1963587); note: nearly all actives have a fitted effect of over 30% in size
# Summary of the method: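 CHO cells stably expressing human HTR2A, plated 18 h, loaded with calcium dye 1 h at 37 C. Agonist mode: compounds added and intracellular calcium fluorescence recorded kinetically for 2 min at 1 sec intervals.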
# [16] = target: D(2) dopamine receptor (Homo sapiens) (UniProt P14416); test: Dopamine D2 receptor (DRD2) small molecule agonists, cell-based qHTS assay (AID 1963594); note: nearly all actives have a fitted effect of over 35% in size
# Summary of the method: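 HEK293 cells stably expressing human DRD2, pre-treated with PDE inhibitor Ro20-1724 (0.1 mM final) and compound 10 min at room temperature, then stimulated with NKH477 (200nM […]) for 30 min. cAMP read by HTRF (665/620 nm).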
# [17] = p53 small molecule agonists, cell-based qHTS assay with human liver microsomes: qHTS cell viability counter screen (AID 1963579); note: nearly all actives have a fitted effect of over 45% in size
# Summary of the method: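 Viability of p53RE-bla cells is measured as CellTiter-Glo luminescence following a 16 h, 37 C incubation with compound, liver microsomes from human donors and NADPH.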
# [18] = p53 small molecule agonists, cell-based qHTS assay (AID 1963582; active = well fitted activation curve with a large enough effect in the signal ratio in the repeat runs, not every such curve was filed as active; the % refers to the signal ratio)
# Summary of the method: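 Quantitative HTS in p53RE-bla cells: after a 5 h settling period, compounds delivered in DMSO were left on cells for 16 h at 37 C, and reporter induction was measured as fluorescence following 2 h substrate loading.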
# [19] = cAMP Responsive Elements (CRE) small molecule antagonists, cell-based qHTS assay (AID 1963591; active = well fitted inhibition curve with a large enough effect in the signal ratio in the repeat runs, not every such curve was filed as active; the % refers to the signal ratio)
# Summary of the method: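 Antagonist mode: test compounds are co-incubated with the adenylyl cyclase activator NKH477 (0.25 uM final) on CRE-bla HEK293T cells for 3 h at 37 °C, followed by LiveBLAzer substrate loading.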
# [20] = cAMP Responsive Elements (CRE) small molecule agonists, cell-based qHTS assay (AID 1963590)
# Summary of the method: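 Agonist mode qHTS in CRE-bla HEK 293T cells: compounds dosed from DMSO for 3 h at 37 C/5% CO2, followed by LiveBLAzer B/G FRET substrate for 2 h at room temperature.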
smiles,measurement,setting,value
O=C1CC2(CCCC2)CC(=O)N1CCNCC1COc2ccccc2O1 (stereo unspecified),Potency,[1],inactive
same,Potency,[2],inactive
same,outcome,[3],inactive
same,outcome,[4],inactive
same,Potency,[5],inactive
same,Potency,[6],inactive
same,Potency,[7],inactive
same,Potency,[8],inactive
same,Potency,[9],inactive
same,Potency,[10],inactive
same,Potency,[11],inactive
same,Potency,[12],0.75 µM (active)
CC1=C(C(=O)OC(C)C)C(c2cccc([N+](=O)[O-])c2)C(C(=O)OC2CN(C(c3ccccc3)c3ccccc3)C2)=C(N)N1 (stereo unspecified),Potency,[1],8.41 µM (active)
same,Potency,[2],inactive
same,outcome,[3],inactive
same,outcome,[4],inactive
same,Potency,[5],inactive
same,Potency,[6],inactive
same,Potency,[7],inactive
same,Potency,[13],11.2 µM (active)
same,Potency,[14],inactive
same,Potency,[15],inactive
same,Potency,[8],inactive
same,Potency,[9],inactive
same,Potency,[10],inactive
same,Potency,[11],inactive
same,Potency,[16],inactive
same,Potency,[12],inactive
CCN(CC)CCOc1ccc(C(O)(Cc2ccc(Cl)cc2)c2ccc(C)cc2)cc1 (stereo unspecified),Potency,[1],26.6 µM (active)
same,Potency,[2],inactive
same,outcome,[3],inactive
same,outcome,[4],inactive
same,Potency,[5],inactive
same,Potency,[6],inactive
same,Potency,[17],inactive
same,Potency,[13],19.9 µM (active)
same,Potency,[18],inactive
same,Potency,[10],inactive
same,Potency,[11],inactive
same,Potency,[16],inactive
same,Potency,[12],inactive
CC(C)(C)NCCNC(C)(C)C,Potency,[1],inactive
same,Potency,[2],inactive
same,outcome,[3],inactive
same,outcome,[4],inactive
same,Potency,[5],inactive
same,Potency,[6],inactive
same,Potency,[17],inactive
same,Potency,[7],inactive
same,Potency,[18],inactive
same,Potency,[14],inactive
same,Potency,[15],inactive
same,Potency,[8],inactive
same,Potency,[9],inactive
same,Potency,[19],inactive
same,Potency,[10],inactive
same,Potency,[16],inactive
same,Potency,[12],inactive
O=C(O)Cn1c(C(=O)Nc2nc(-c3ccccc3Cl)cs2)cc2ccccc21,Potency,[1],inactive
same,Potency,[2],3.38 µM (active)
same,outcome,[3],inactive
same,outcome,[4],inactive
same,Potency,[5],inactive
same,Potency,[6],inactive
same,Potency,[17],inactive
same,Potency,[7],inactive
same,Potency,[14],inactive
same,Potency,[15],inactive
same,Potency,[8],inactive
same,Potency,[9],inactive
same,Potency,[10],inactive
same,Potency,[12],inactive
CCCC(=O)OCOC(=O)C1=C(C)NC(C)=C(C(=O)OC)C1c1cccc(Cl)c1Cl (stereo unspecified),Potency,[1],inactive
same,Potency,[2],inactive
same,outcome,[3],inactive
same,outcome,[4],inactive
same,Potency,[5],inactive
same,Potency,[6],inactive
same,Potency,[7],inactive
same,Potency,[13],inactive
same,Potency,[18],inactive
same,Potency,[14],inactive
same,Potency,[15],inactive
same,Potency,[8],inactive
same,Potency,[9],inactive
same,Potency,[20],inactive
same,Potency,[19],inactive
same,Potency,[10],inactive
same,Potency,[12],inactive
O=C(O)CNCC(=O)O,"activity change, negative = cytotoxicity",[1],0.812% [at 8.39 µM]
same,activity change,[2],"0.0589% [at 5.22 µM, active compounds read high]"
same,activation,[3],0.594% [at 6.97 µM]
same,activation,[4],0.144% [at 5.23 µM]
same,activation,[5],0.261% [at 5.99 µM]
same,activation,[6],0.304% [at 5.99 µM]
same,"activity change, negative = cytotoxicity",[7],8.22% [at 5.99 µM]
same,"activity change, negative = cytotoxicity",[13],-13% [at 5.99 µM]
same,activation,[18],0.447% [at 5.99 µM]
same,activation,[15],-1.98% [at 7.02 µM]
same,"activity, negative = inhibition",[8],-11.9% [at 5.58 µM]
same,activation,[9],0.803% [at 6.97 µM]
same,activation,[20],-0.186% [at 8.39 µM]
same,"activity change, negative = inhibition",[19],0.325% [at 8.39 µM]
same,"activity change, negative = inhibition",[10],-7.9% [at 8.39 µM]
same,activation,[16],-0.477% [at 8.39 µM]
same,"activity change, negative = inhibition",[12],-7.14% [at 8.38 µM]
